Holding throughout (assay): NCI-60 one-dose screen, 48 h (100 = growth as untreated, 0 = no growth, -100 = all killed)
Common to all, as to settings: 10 µM unless noted

Assay [1] concerns NCI-H23 lung.
For assay [2], the system named is NCI-H460 lung.
Assay [3] concerns 786-0 renal.
Assay [4] concerns DU-145 prostate.
The test system of assay [5] is MDA-MB-231 breast.
Assay [6] concerns SF-268 CNS.
Assay [7] deals with SF-539 CNS.
The test system of assay [8] is M14 melanoma.
Assay [9] deals with SNB-75 CNS.
Assay [10] relates to PC-3 prostate.
The test system of assay [11] is UACC-62 melanoma.
The subject of assay [12] is SK-MEL-28 melanoma.
Assay [13] concerns ACHN renal.
Assay [14] deals with OVCAR-5 ovarian.
Assay [15] has as its system OVCAR-3 ovarian.
The test system of assay [16] is SW-620 colon.
Assay [17] relates to MCF7 breast.
Assay [18] relates to HCT-116 colon.
Assay [19] deals with KM12 colon.
For assay [20], the system named is NCI/ADR-RES ovarian.

Compounds without any hit were thinned out: in the full panel of roughly 83,000, 20% have a hit.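 The endpoint reported here, percent growth, reads 100 for growth as untreated, 0 for no net growth and -100 for all cells dead.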 Values without a mark were called inactive. Active and inactive are the calls of the source. How the source made its calls: active means growth percent below 10; inactive means the rest.

As for `CC1(C)N=C(N)N=C(N)N1c1ccc(CCC(=O)Nc2cccc(S(=O)(=O)F)c2)cc1`, the growth in assay [1] was 63.8%; in assay [2], 27.7%; in assay [3], 58%; in assay [4] it was 72.1%; in assay [5], 104%; in [6] it was 51.6%. Besides, the growth in [7] was 39.4%; in assay [8] it was 69.8%; in [9] it was 59.5%; in [10] it was 24.5%; in [11] it was 45.3%; in [12] it was 103%. Moreover, the growth in [13] was 99.3%; in assay [14], 91.2%; in assay [15] it was 114%; in [16], 52.3%; in assay [17] it was 54.6%; in [18], 41.3%. For the same compound, the growth in assay [19] is 75%.

For `CC12CCC(=O)C=C1CCC1C2CCC2(C)C(C(=O)COC(=O)Cc3ccc(N(CCCl)CCCl)cc3)CCC12` (stereo not given), the growth in assay [1] was 94%; in [2], 40.5%; in assay [3], 93.7%; in assay [4], 109%; in assay [5] it was 108%; in [6] it was 77.9%. The growth in assay [7] was 63%; in assay [8] it was 104%; in [9], 83.3%; in assay [10], 36.1%; in assay [11], 66.3%; in [12], 104%. The growth in assay [13] was 40.3%; in assay [14] it was 119%; in [15], 107%; in assay [20] it was 91.8%; in assay [16] it was 75.6%; in assay [17], 70.5%. Also, the growth in assay [18] was 82.4%; in assay [19], 101%.

With `c1ccc([As]=[As]c2ccccc2)cc1` (stereo not given), the growth in [1] was -37.2% (active); in assay [2] it was -45.2% (active); in assay [3], -90.4% (active); in [4], -6.06% (active); in assay [5] it was -60.9% (active); in assay [6], -39.8% (active). Also, the growth is -66.8% (active) in assay [7]; -30.2% (active) in [8]; 14.3% in assay [9]; -22.9% (active) in [10]; -76.4% (active) in assay [11]; -25.5% (active) in [12]. Also, the growth in assay [13] was -99.1% (active); in [14] it was -7.9% (active); in assay [15], -93% (active); in assay [20] it was 9.34% (active); in assay [16], -68.1% (active); in [17], -76.2% (active). The figures for the growth in [18] and in assay [19] were -99.4% (active) and 9.67% (active), respectively.

For the compound `C[C@]12CC[C@H]3[C@@H](C[C@@H]4N=C(c5ccc(O)cc5)S[C@@]45C[C@H](O)CC[C@]35C)[C@@H]1CC[C@@H]2O`, the growth in [1] was 74.7%; in assay [2] it was 41.9%; in assay [3], 8.35% (active); in [4], 63.8%; in [5] it was 56.2%; in [6], 48.6%. The growth in assay [7] was 8.02% (active); in [8], 60.5%; in [9] it was 26.4%; in [10] it was 49.5%; in assay [11] it was 28.7%; in assay [12], 53.3%. The growth is 46% in [13]; 106% in assay [14]; 38.6% in [15]; 76.8% in assay [20]; 71.7% in assay [16]; 42.6% in [17]. For the same compound, the growth in assay [18] is 43.8%; in [19], 60.8%.

With `COC(C)(C)CCC[C@H](C)C/C=C/C(C)=C/C(=O)OC(C)C`, the growth in assay [1] is 78.7%; in assay [2] it was 109%; in assay [3] it was 85.8%; in assay [4], 113%; in assay [5], 102%; in [6], 103%. Further, the growth in assay [7] is 118%; in assay [8], 100%; in assay [9] it was 118%; in assay [10], 88.7%; in assay [11], 96.6%; in assay [12], 101%. In addition, the growth in [13] is 109%; in assay [14], 128%; in [15] it was 111%; in assay [20], 91.7%; in assay [16], 105%; in assay [18], 83.6%. Also, the growth in assay [19] was 107%.

On to `C=CC(=O)NC(O)C(Cl)(Cl)Cl` (stereo not given), for which the growth in [1] is 105%; in assay [2], 110%; in [3], 95.2%; in [4] it was 106%; in [5] it was 115%; in [6] it was 104%. In addition, the growth in assay [7] was 102%; in assay [8], 98.2%; in assay [9], 100%; in assay [10] it was 102%; in assay [11], 101%; in assay [12] it was 103%. In addition, the growth in assay [13] is 99.6%; in [14], 107%; in assay [15] it was 105%; in assay [20], 106%; in [16], 111%; in assay [17], 105%. Also, the results for the growth in [18] and in [19] were 101% and 106%, respectively.

For the compound `CC(=O)N1N=C(c2ccccc2)CC1c1sc(N(CCCl)CCCl)nc1Cl` (stereo not given), the growth in assay [1] is 85.8%; in assay [2], 96.2%; in [3], 99.7%; in assay [4], 99.5%; in assay [5], 95.3%; in assay [6], 94%. For the same compound, the growth is 106% in assay [7]; 101% in assay [8]; 83.1% in assay [9]; 88.1% in assay [10]; 64.5% in assay [11]; 108% in [12]. Besides, the growth is 99.2% in assay [13]; 98.4% in [14]; 96.4% in [15]; 99% in assay [20]; 96.8% in assay [16]; 95% in assay [17]. Also, the growth was 92.5% in assay [18] and 95.8% in [19].

Regarding `O=[N+]([O-])c1ccc(F)c([N+](=O)[O-])c1F`, the growth in assay [1] was 111%; in assay [2], 106%; in assay [4], 115%; in assay [5] it was 113%; in [6] it was 103%; in assay [7] it was 105%. In addition, the growth in assay [9] is 116%; in [10] it was 89.3%; in assay [11], 107%; in assay [12] it was 116%; in assay [13], 113%; in assay [14], 107%. The growth in [15] is 103%; in assay [20], 109%; in assay [16], 88.2%; in assay [17], 102%; in assay [19], 94.1%.

The values are drawn from PubChem BioAssay (NCI).
